Screen size: about 190,000 compounds; about 270 (0.14%) were called active. Inconclusive results (about 2%) are left out. What follows is part of a selection rich in actives, with near analogues and random picks from the rest. A number with no mark means an inactive call.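 Rule for the calls: active = GTP binding activity at least 20% away from the 100% baseline, either lowered as inhibitor or raised as activator; inconclusive = flagged as likely green fluorescent, judged across all proteins in the well; inactive = the rest.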

Sequence of GTPase HRas (Homo sapiens) (P01112 whole entry, looked up): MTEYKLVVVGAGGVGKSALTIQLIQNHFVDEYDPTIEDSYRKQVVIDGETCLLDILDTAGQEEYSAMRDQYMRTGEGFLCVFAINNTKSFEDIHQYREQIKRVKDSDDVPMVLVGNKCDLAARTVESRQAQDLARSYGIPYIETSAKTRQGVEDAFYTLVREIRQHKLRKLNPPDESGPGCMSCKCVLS

The experiment has as its target GTPase HRas (Homo sapiens) (UniProt P01112). The experiment can be described thus: modulators of GTP binding to HRas wildtype, primary screen, biochemical, bead-based flow cytometry, multiplex (AID 759).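 Note: 0% = unlabeled GTP competition control and 100% = no-compound control.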 Particulars: GST-Ras wt beads, Bodipy-FL-GTP binding, at 10 µM, actives lie on both sides. Background: Flow cytometry measures light scatter and fluorescence of single cells or particles in a stream.
On to `N#CC1=C(N)Oc2[nH]c(=S)[nH]c(=O)c2C12C(=O)Nc1ccccc12` (stereo not drawn), for which the GTP binding activity is 96%.

On to `c1csc(-c2nnc(COc3ccc4c(c3)OCO4)o2)c1`, for which the GTP binding activity is 96%.

For the molecule `CCCCn1c(N)c(N(CC)C(=O)/C=C/c2ccco2)c(=O)[nH]c1=O`, the GTP binding activity was 99%. Under `CCc1ccc(CN(C)Cc2nc(Cc3ccccc3)no2)nc1` stands 98%; under `Cc1ccc(C(=O)O)cc1NC(=O)c1ccc(Cn2nc(C)c(Cl)c2C)o1`, 100%. Then `COc1cc(/C=C2/C(=O)ON=C2C)ccc1OCc1cccc(F)c1`, with 91%. Then `COC(=O)Cc1c(O)ccn(Cc2cccc(C(F)(F)F)c2)c1=O`, with 96%; and `O=C(N/N=C/c1ccc([N+](=O)[O-])o1)c1cccc(S(=O)(=O)N2CCOCC2)c1`, with 96%.

As for `COC(=O)c1ccc(NC(=O)c2cc(Cl)ccc2OC)cc1`, the GTP binding activity was 96%.

As to `NC(=O)c1ccccc1NC(=O)c1ccccc1F`, the GTP binding activity is 101%. Under `CCOC(=O)c1ccc(N/C(=N/S(=O)(=O)c2ccccc2)c2ccccc2)cc1` stands 97%; under `COc1cc(C(=O)Nc2cc(C(F)(F)F)ccc2-n2cncn2)cc(OC)c1OC`, 96%. Under `CCSc1nc(C)c(CCOc2cccc(C)c2)c(=O)[nH]1` stands 98%; under `CCOC(=O)c1cc2c(=O)[nH]c(C(Cl)(Cl)Cl)nc2o1`, 100%; under `C=CCNc1nc(Nc2ccc(Cl)cc2)nc(OC)n1`, 104%. For `COc1ccccc1NC(=O)COC(=O)Cc1ccc(S(=O)(=O)N2CCCCC2)s1`, the GTP binding activity was 98%. Under `CN(CC(=O)NC1CCCC1)S(=O)(=O)c1cnc[nH]1` stands 104%; under `COc1ccc(Cc2nnc(NC(=O)c3cc(OC)c(OC)c(OC)c3)s2)cc1OC`, 94%. `CCCCn1nc(C(=O)Nc2ccc(S(=O)(=O)Nc3ncccn3)cc2)c2ccccc2c1=O`: the GTP binding activity was 98%.

Turning to `CCOC(=O)C1(CCOC)CCN(Cc2ccc(C(=O)OC)cc2)CC1`, the GTP binding activity was 98%.

On to `CCc1ccc(CN2C(=O)c3ccccc3C2C(=O)NCC2CCCO2)cc1` (stereo not drawn), for which the GTP binding activity was 96%. For the molecule `O=C(C1CCN(S(=O)(=O)c2ccc(Br)s2)CC1)N1CCN(C2CCCCC2)CC1`, the GTP binding activity is 95%. For `Cc1nn(C)c(C)c1CN(C(=O)CCc1nnc(Cc2c[nH]c3ccccc23)o1)C(C)C`, the GTP binding activity is 95%. Then `CSc1ncccc1C(=O)OCc1ccc(Br)cc1`, with 96%; and `FC(F)(F)c1cccc(Cc2noc(CN3CCC(N4CCCCC4)CC3)n2)c1`, with 104%. Under `CC(=O)N(CN1C(=O)C2C3C=CC(C3)C2C1=O)c1cccc(Cl)c1` (stereo not drawn) stands 93%; under `NS(=O)(=O)c1ccc(NC(=S)NNC(=O)c2cccs2)cc1`, 97%; under `CCNC(=O)CC1C(=O)N(c2ccc(OC)cc2)C(=S)N1CCc1ccncc1` (stereo not drawn), 98%. Then `COc1ccccc1CC(NC(C)=O)C(=O)NC1CCN(C(=O)Nc2ccccc2Cl)CC1` (stereo not drawn), with 101%; and `CCC(CC)NC(=O)CSc1nnc(-c2c[nH]c3ccccc23)o1`, with 92%.

Consider `CCc1ccc(NC(=O)C(=O)N/N=C(\C)CC(=O)NCCOC)cc1`, for which the GTP binding activity is 96%. Then `CC1(C)CC(=O)C(CC(=O)N2CCC(Cc3ccccc3)CC2)C(=O)C1`, with 96%; and `O=C(O)/C=C/c1cn(Cc2ccccc2)nc1-c1cccs1`, with 120% [activator] (active).

Turning to `CC(=O)c1ccc(N=C2SCCCN2C(=O)C2CCCCC2)cc1`, the GTP binding activity was 97%. As to `COc1ccc(C(=O)NC(Cc2ccc(OC(=O)c3ccc(OC)cc3)cc2)C(=O)O)cc1` (stereo not drawn), the GTP binding activity was 90%. For `COc1cc(C(=O)N2C(=O)c3cccc(N)c3C2=O)cc(OC)c1OC`, the GTP binding activity was 95%. Then `C=CCOC(=O)C1=C(C)N=C2SCCC(=O)N2C1/C=C/c1ccccc1OC` (stereo not drawn), with 99%. Then `Nc1nnc(SCn2nnc3ccccc3c2=O)s1`, with 95%; and `Cc1[nH]c2ccccc2c1-c1ccc(Cl)nn1`, with 96%; and `CSc1ccc(/C=N\NC(=O)CC(=O)NC(C)C)cc1`, with 94%.

Regarding `CCOC(=O)C1CCCN(C(=O)/C=C/c2ccc(OC)cc2)C1` (stereo not drawn), the GTP binding activity is 91%. Regarding `CCNC(=O)CC1C(=O)N(c2ccc(F)cc2)C(=O)N1Cc1cccs1` (stereo not drawn), the GTP binding activity was 100%. Under `Cc1cc2nc(C(F)(F)F)cc(-c3cccs3)n2n1` stands 90%; under `CCOC(=O)c1c(-c2cccc(N)c2)cn2ccccc12`, 99%; under `Cc1sc2c(c1C)c(=O)n(-c1ccccc1)c(=O)n2CC(=O)NCC1CCCO1` (stereo not drawn), 98%. Regarding `O=C(CCCc1ccccc1)NCc1ccccc1`, the GTP binding activity is 94%.

`CCOCC(=O)Nc1ncc(S(=O)(=O)c2ccc([N+](=O)[O-])cc2)s1`: the GTP binding activity is 91%. Then `CN(Cc1cc2cc(F)ccc2[nH]1)Cc1nc(-c2cnccn2)no1`, with 98%.

The record behind these values is PubChem BioAssay AID759 (NMMLSC, 2007).
